MITF TRPM1 inh: inhibitors of MITF-dependent TRPM1 promoter reporter, primary screen, cell-based, SK-MEL-5, single point, luciferase | SK-MEL-5 TRPM1 promoter luciferase, 24 h | inhibition, % at 12.5 µM | 0.83% of 330,000 active | AID 488899, 2010;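 active = mean inhibition across replicates of 60% or more, whatever share of single replicates reaches that level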
TWEAK-Fn14 inh: inhibitors of TWEAK-Fn14 signaling, primary screen, luciferase reporter cells, uHTS | 2% of 360,000 active | inhibition, % at 10 µM | TWEAK-stimulated Fn14 reporter cells, luciferase luminescence, 8 h; in the data active = inhibition above about 50%
EBV LMP1 NFkB: EBV LMP1-driven NF-kappaB luciferase reporter inhibitors, primary screen, cell-based, luminescence, single point; LMP1-induced NF-kappaB luciferase reporter cells; inhibition, % at 12.5 µM; 0.69% of 350,000 active; in the data active = inhibition above about 41%;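 also: 0% = neutral control wells and 100% = reference inhibitor control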
HIF-2a block: HIF-2a reporter inhibitors, primary screen, luminescence, 786-0 RCC cells. 786-0 RCC cells HIF-2a reporter, luciferase luminescence, overnight. inhibition, % at 18.8 µM. 0.72% of 360,000 active. AID 624352, 2012;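 active = inhibition of the luminescence signal of 40% or more relative to plate controls, in a single-dose primary screen at 18.75 µM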
TROY signal inh: inhibitors of TROY-driven NF-kB signaling, primary screen, Q293 LMP1-TROYcd cells, NF-kB luciferase, uHTS | Q293 LMP1-TROYcd NF-kB luciferase reporter, 4 h | inhibition, % at 10 µM | 0.98% of 360,000 active | AID 1347056, 2019;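 active = compounds whose plate-normalised and pattern-corrected inhibition of the luciferase reporter signal at the single screening dose is 50% or more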
Shn3 3UTR inh: reduction of Shn3 3'UTR firefly luciferase signal, primary screen, Schnurri-3 inhibitor project, cell-based, Clone20 osteoblasts, set 2. Clone20 osteoblast Shn3 3'UTR firefly luciferase, 24 h. AID 588674, 2011. 0.52% of 360,000 active. inhibition, % at 12.5 µM;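 active = mean inhibition of at least 75% with every replicate also reaching 75%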;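 also: 0% = median of neutral control wells and 100% = pilot-screen positive control compound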
The depositor's hits bear a star. Most compounds without a hit are left out; they make up all but 3.4% or so of the library.

CC1CCC(C(C)C)C(OC(=O)C[n+]2cc(-c3ccc(Cl)cc3)n3c2CCCCC3)C1 (stereo unspecified) was read as MITF TRPM1 inh 86.6*, TWEAK-Fn14 inh 40.5, EBV LMP1 NFkB 19.0, HIF-2a block -10.8, TROY signal inh 45.9 and Shn3 3UTR inh 59.7.
Oc1ccccc1C=NNc1nc2ccccc2s1 was read as MITF TRPM1 inh -1.3, TWEAK-Fn14 inh 57.2*, EBV LMP1 NFkB -8.0, HIF-2a block -260.5, TROY signal inh -0.2 and Shn3 3UTR inh -9.5.
Cc1cc(O)c(-c2n[nH]c3c2C(c2cccc(O)c2)N(Cc2cccnc2)C3=O)cc1Cl (stereo unspecified) was read as MITF TRPM1 inh 5.0, TWEAK-Fn14 inh 18.1, EBV LMP1 NFkB 3.4, HIF-2a block 32.6, TROY signal inh 63.0* and Shn3 3UTR inh 20.4.
`Cc1ccc(S(=O)(=O)N(CC(=O)Nc2ccc(F)cc2)C(=O)N2CCN(C)CC2)cc1` gave MITF TRPM1 inh 4.6, TWEAK-Fn14 inh 5.7, EBV LMP1 NFkB -8.1, HIF-2a block 9.1, TROY signal inh -4.6 and Shn3 3UTR inh 1.3.
For O=C(Nc1ccc(Cl)cc1)Nc1nnc(-c2ccncc2)s1 the results were MITF TRPM1 inh 7.0, TWEAK-Fn14 inh 81.1*, EBV LMP1 NFkB 20.3, HIF-2a block -9.1, TROY signal inh 41.5 and Shn3 3UTR inh -14.9.
`O=C(/C=C/NNC(=O)c1ccccc1)c1ccc([N+](=O)[O-])cc1` gave MITF TRPM1 inh 64.0*, TWEAK-Fn14 inh -1.8, EBV LMP1 NFkB 17.4, HIF-2a block -11.3, TROY signal inh -53.2 and Shn3 3UTR inh 33.9.
For Cc1cccc(NC(=O)C2CCN(S(=O)(=O)c3cccc4nsnc34)CC2)n1 the results were MITF TRPM1 inh 3.8, TWEAK-Fn14 inh -0.3, EBV LMP1 NFkB 0.5, HIF-2a block 15.8, TROY signal inh -2.6 and Shn3 3UTR inh -2.4.
Screening Cc1ccc(-c2nnc(N3CCC(C)CC3)c3ccccc23)cc1C returned MITF TRPM1 inh 18.0, TWEAK-Fn14 inh 49.1, EBV LMP1 NFkB 7.1, HIF-2a block 4.7, TROY signal inh 34.6 and Shn3 3UTR inh 90.5*.
`Cc1ccc(/C=[N+](\[O-])c2ccc(N(C)C)cc2)c2nsnc12` gave MITF TRPM1 inh 6.8, TWEAK-Fn14 inh 56.7*, EBV LMP1 NFkB 16.2, HIF-2a block 20.9, TROY signal inh 18.7 and Shn3 3UTR inh inconclusive.
For COc1ccc(C(CCNCc2ccc(OC(C)C)cc2)c2ccccc2OC)cc1 (stereo unspecified) the results were MITF TRPM1 inh 86.8*, TWEAK-Fn14 inh -17.2, EBV LMP1 NFkB -9.7, HIF-2a block 11.5, TROY signal inh 8.7 and Shn3 3UTR inh 89.4*.
Screening CC(C)CCN1C(=O)c2ccc(C(=O)Nc3ccc(Br)cc3C(=O)O)cc2C1=O returned MITF TRPM1 inh 2.5, TWEAK-Fn14 inh -3.4, EBV LMP1 NFkB 3.1, HIF-2a block 11.1, TROY signal inh 57.6* and Shn3 3UTR inh -10.7.
CC(=O)c1c(C)[nH]c(C(=O)CN2C(=O)NC3(CCCCC3)C2=O)c1C was read as MITF TRPM1 inh -8.3, TWEAK-Fn14 inh 1.5, EBV LMP1 NFkB -4.3, HIF-2a block -20.3, TROY signal inh -4.5 and Shn3 3UTR inh -13.1.
`CCC(C)Nc1nc(CN2CCOCC2)nc2sc3c(c12)CCC3` (stereo unspecified) gave MITF TRPM1 inh 22.2, TWEAK-Fn14 inh 74.6*, EBV LMP1 NFkB 5.4, HIF-2a block 4.3 and Shn3 3UTR inh 15.3.
Cc1cccc(C)c1N(CC(=O)Nc1cc(Cl)ccc1Oc1ccccc1)S(C)(=O)=O was read as MITF TRPM1 inh -12.5, TWEAK-Fn14 inh 9.7, EBV LMP1 NFkB -0.1, HIF-2a block 14.2, TROY signal inh 51.7* and Shn3 3UTR inh 6.0.
Screening COc1ccccc1N(C(C)=O)C1=C(Cl)C(=O)c2ccccc2C1=O returned TWEAK-Fn14 inh 23.6, EBV LMP1 NFkB inconclusive, HIF-2a block 87.6*, TROY signal inh -15.7 and Shn3 3UTR inh 76.7.
O=C(c1ccc(Cl)nc1)N1CCc2ccccc2C1 was read as MITF TRPM1 inh -3.7, TWEAK-Fn14 inh 79.3*, EBV LMP1 NFkB -3.5, HIF-2a block 4.2 and Shn3 3UTR inh -3.7.
Screening Cc1cc(C(=O)Nc2ccc(Cl)cc2)c(C)n1Cc1cccs1 returned MITF TRPM1 inh -79.4, TWEAK-Fn14 inh 59.9*, EBV LMP1 NFkB -53.3, HIF-2a block -259.9, TROY signal inh 50.8* and Shn3 3UTR inh -60.6.
Screening COc1ccc(-c2nc(CS(=O)CC(=O)NC3CCCCC3C)c(C)o2)cc1 (stereo unspecified) returned MITF TRPM1 inh 8.4, TWEAK-Fn14 inh -5.0, EBV LMP1 NFkB 2.8, HIF-2a block -3.0, TROY signal inh 4.2 and Shn3 3UTR inh -14.6.
Cc1scc(C(=O)N/N=C/c2ccco2)c1C was read as MITF TRPM1 inh -41.4, TWEAK-Fn14 inh -5.5, EBV LMP1 NFkB -4.9, HIF-2a block -138.8, TROY signal inh 10.3 and Shn3 3UTR inh -57.0.
`COc1cccc(CN2CCC2(C)C(=O)Nc2cccc(NS(C)(=O)=O)c2)c1OC` (stereo unspecified) gave TWEAK-Fn14 inh 67.3*, HIF-2a block 5.1, TROY signal inh 6.3 and Shn3 3UTR inh -9.5.
`O=C(COc1ccc(S(=O)(=O)N2CCOCC2)cc1)N1CCc2ccccc2C1` gave MITF TRPM1 inh 1.2, TWEAK-Fn14 inh 4.5, EBV LMP1 NFkB 0.3, HIF-2a block 19.7, TROY signal inh -0.1 and Shn3 3UTR inh 11.6.
Screening Cc1ccc(C(=O)Cn2c(=N)n(CCN3CCOCC3)c3ccccc32)cc1 returned MITF TRPM1 inh 7.2, TWEAK-Fn14 inh -0.4, EBV LMP1 NFkB -3.5, HIF-2a block -61.8, TROY signal inh 8.8 and Shn3 3UTR inh -7.8.
`CC1CCN(CCCCOc2ccc(C(=O)c3ccccc3)cc2)CC1` gave MITF TRPM1 inh -22.9, TWEAK-Fn14 inh -2.4, EBV LMP1 NFkB -2.2, HIF-2a block 4.9, TROY signal inh -3.8 and Shn3 3UTR inh 26.7.
Screening COc1cccc(N2CCN(CC(=O)Nc3nnc(-c4ccccc4)s3)CC2)c1 returned MITF TRPM1 inh -5.1, TWEAK-Fn14 inh 54.8*, EBV LMP1 NFkB 14.1, HIF-2a block 3.5, TROY signal inh 29.2 and Shn3 3UTR inh 2.0.
COc1ccc(CCN2C(=O)COc3ccccc3C2C(=O)Nc2c(C)cccc2C)cc1OC (stereo unspecified) was read as TWEAK-Fn14 inh -0.5, HIF-2a block 4.6 and TROY signal inh -1.3.
